# Assay results from PubChem BioAssay.
# A number with no mark means an inactive call. The rule behind the calls is not given here. Starred links: 1 amine or outer side, 2 acyl side, 3 side chain; linkers in the order of their positions; H or OH if unused. Positions of bridges follow the written chain, without caps; N, C: chain ends. Non-standard residues stand in square brackets, D forms with d. Residues, ends and D or L forms follow the SMILES beside them. ξ: configuration not given here. *: point of attachment. ΔAla(E,3-NHCONH2) = NC(=O)N/C=C(/N)C(=O)O; X1 = NC1=NCCC(C(N[*:1])C(=O)[*:2])N1; ξβ3hOrn = NCCCC(N)CC(=O)*; Dap = NC[CH](N)C(=O)O
# Test system: Aerobactin synthetase IucA (Klebsiella pneumoniae hvKP1)
# Experiment: Biochemical IucA enzyme inhibition primary screen of the Spectrum library (AID 1346200);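 note: 100% = wells without compound and 0% = wells lacking enzyme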
# Conditions: malachite green pyrophosphate, A620, at 8 µM, hits give low values
row,SMILES,activity remaining
1,O=C(OCc1ccccc1)c1ccccc1,108%
2,Cc1[nH]c(C)c(Cl)c(=O)c1Cl,121%
3,CC/C(=C(/CC)c1ccc(O)cc1)c1ccc(O)cc1,104%
4,CCOc1ccc2nc3cc(N)ccc3c(N)c2c1,96.1%
5,COc1ccnc(CS(=O)c2nc3ccc(OC(F)F)cc3[nH]2)c1OC (centres undefined),127%
6,Cc1c(NC(C)C)c(=O)n(-c2ccccc2)n1C,105%
7,CC(=O)O[C@@H]1CC2C(C)(C)C(=O)CC[C@]2(C)C2CC[C@@]3(C)[C@H](c4ccoc4)OC(=O)C4OC43[C@@]21C (some centres undefined),110%
8,CC(=O)O[C@@H]1C[C@@]2(C)C(CC[C@@H]2C(C)=O)C2CCC3=CC(=O)CC[C@]3(C)C21 (some centres undefined),88.2%
9,CCc1cc(C(N)=S)ccn1,105%
10,CC(C)C(C)/C=C/C(C)[C@H]1CCC2C3=CCC4CC(=O)CC[C@]4(C)C3CC[C@@]21C (some centres undefined),92.7%
11,C[C@]12CC[C@H](O)CC1=CCC1C2CC[C@]2(C)C(=O)CCC12 (some centres undefined),103%
12,CN1C2CC[C@@H]1CC(OC(=O)[C@H](CO)c1ccccc1)C2 (some centres undefined),102%
13,CC1O[C@@H](Oc2c(-c3ccc(O)c(O)c3)oc3cc(O)cc(O)c3c2=O)[C@H](O)[C@H](O)[C@H]1O (some centres undefined),111%
14,O=C(O)c1cn(C2CC2)c2cc(N3CCNCC3)c(F)cc2c1=O,77.6%
15,CCC(=O)OCC(=O)C1(OC(=O)CC)C(C)CC2C3CCC4=CC(=O)C=CC4(C)C3(Cl)C(O)CC21C (centres undefined),119%
16,COc1ccc([C@@H]2CC(=O)c3c(O)cc(O[C@@H]4O[C@H](CO[C@H]5O[C@@H](C)[C@H](O)[C@@H](O)[C@H]5O)[C@@H](O)[C@H](O)[C@H]4O)cc3O2)cc1O,102%
17,Nc1ccc(S(=O)(=O)NC(=O)c2ccccc2)cc1,109%
18,CCC[C@@H]1C[C@@H](C(=O)N[C@H]([C@H]2O[C@H](SC)[C@H](O)[C@@H](O)[C@H]2O)[C@H](C)O)N(C)C1,111%
19,Cc1ccc2c(c1)CC[C@H]1CC(=O)CC[C@]21C,112%
20,CC(CCC(=O)O)[C@H]1CCC2C3CC[C@@H]4C[C@H](O)CC[C@]4(C)C3CC[C@@]21C (some centres undefined),91.8%
21,COc1ccc(CCC(=O)c2c(O)cc(O[C@@H]3O[C@H](CO)C(O)[C@H](O)C3O[C@@H]3O[C@@H](C)[C@H](O)[C@@H](O)[C@H]3O)cc2O)cc1O (some centres undefined),109%
22,CC(=O)N[C@@H](Cc1c[nH]c2ccccc12)C(=O)O,110%
23,CC1(C)O[C@@H]2CC3C4C[C@H](F)C5=CC(=O)CC[C@]5(C)C4[C@@H](O)C[C@]3(C)[C@]2(C(=O)CO)O1 (some centres undefined),118%
24,CC(=O)O[C@@H]1CC2C(C)(C)CCC(=O)[C@]2(C)C2CC[C@@]3(C)[C@H](c4ccoc4)OC(=O)C4OC43[C@@]21C (some centres undefined),113%
25,CCN(CC)CCNC(=O)c1cc(Br)c(N)cc1OC,109%
26,C/C=C(/C)C(=O)O[C@H]1CC[C@@]2(C)[C@@H]3CC[C@H]4[C@]5(O)C[C@H](O)[C@@]6(O)[C@@H](CN7C[C@@H](C)CC[C@H]7[C@@]6(C)O)[C@]5(O)C[C@@]42OC13O,103%
27,Cc1cc2nc3c(=O)[nH]c(=O)nc-3n(CC(O)C(O)C(O)CO)c2cc1C (centres undefined),106%

row,SMILES,activity remaining
1,NS(=O)(=O)c1cc(C2(O)NC(=O)c3ccccc32)ccc1Cl (centres undefined),117%
2,Nc1ccc(S(=O)(=O)Nc2nccs2)cc1,101%
3,O=C(O)CC(O)(CC(=O)O)C(=O)O,123%
4,COc1c(O)cc2c(c1O)[C@H]1O[C@H](CO)[C@@H](O)[C@H](O)[C@@H]1OC2=O,112%
5,Cc1c(S(=O)(=O)O)oc2c1C(=O)C(=O)c1c-2ccc2c1CCCC2(C)C,127%
6,COc1c2occc2cc2ccc(=O)oc12,124%
7,C/C=C/C(=O)N(CC)c1ccccc1C,112%
8,CCCCC(CC)CN=C(N)NC(N)=NCCCCCCN=C(N)NC(N)=NCC(CC)CCCC (centres undefined),98.4%
9,OC(CCN1CCCCC1)(c1ccccc1)c1ccccc1,95.4%
10,COc1c(CC(=O)c2cc3c(cc2O)OC(C)(C)C(O)C3)ccc2c1C=CC(C)(C)O2 (centres undefined),96.2%
11,COc1ccc(C(=O)O)c(O)c1OC,93.8%
12,COc1ccc(-c2cc(=O)c3c(O)cc(O[C@H]4O[C@H](CO[C@@H]5O[C@@H](C)[C@H](O)[C@@H](O)[C@H]5O)[C@@H](O)[C@H](O)[C@H]4O)cc3o2)cc1,101%
13,NC1=NCCN1CC(=O)O,112%
14,Cc1cc(NS(=O)(=O)c2ccc(N)cc2)no1,110%
15,CC(C)=CCc1c2c(c3occ(-c4ccc(O)cc4)c(=O)c3c1O)C=CC(C)(C)O2,99.3%
16,C/C=C(/C)C(=O)O[C@@H]1[C@H](OC(C)=O)[C@@]2(CO)C(CC1(C)C)C1=CCC3[C@@]4(C)CC[C@H](O[C@@H]5O[C@H](C(=O)O)[C@@H](O[C@@H]6O[C@H](CO)[C@@H](O)[C@H](O)[C@H]6O)[C@H](O)[C@H]5O[C@@H]5O[C@H](CO)[C@@H](O)[C@H](O)[C@H]5O)[C@](C)(CO)C4CC[C@@]3(C)[C@]1(C)C[C@H]2O (some centres undefined),119%
17,COc1cc2c3cc1Oc1cc(ccc1O)C[C@@H]1c4c(cc(OC)c(O)c4Oc4ccc(cc4)C[C@@H]3N(C)CC2)CC[N+]1(C)C,99.6%
18,COc1ccc(-c2oc3cc(OC)c(OC)c(OC)c3c(=O)c2OC)cc1OC,83.1%
19,Nc1ncnc2c1ncn2C1C[C@H](O)[C@@H](CO)O1 (some centres undefined),125%
20,C=CCSC[C@@H](N)C(=O)O,98.6%
21,C=C(C)C1(O)OC(=O)C=C1OC (centres undefined),124%
22,NC(=O)NC1NC(=O)NC1=O (centres undefined),113%
23,COC(=O)[C@H](Cc1ccccc1)NC(=O)[C@@H](N)CC(=O)O (H-Asp-Phe-OMe),104%
24,C=CC1=C(C(=O)O)N2C(=O)[C@@H](NC(=O)/C(=N\O)c3csc(N)n3)[C@H]2SC1 (stereo in doubt),103%
25,CC(C)c1c(C(=O)c2ccccc2)c(-c2ccccc2)c(-c2ccc(F)cc2)n1CC[C@@H](O)C[C@@H](O)CC(=O)O,116%
26,COC(=O)Nc1nc2ccc(S(=O)c3ccccc3)cc2[nH]1 (centres undefined),110%
27,O=C(Oc1cc(O)cc2c1C[C@@H](OC(=O)c1cc(O)c(O)c(O)c1)[C@@H](c1cc(O)c(O)c(O)c1)O2)c1cc(O)c(O)c(O)c1,122%

row,SMILES,activity remaining
1,Nc1nc(/C(=C/CC(=O)O)C(=O)N[C@@H]2C(=O)N3C(C(=O)O)=CCS[C@H]23)cs1,117%
2,COC1CC(O[C@H]2CC[C@]3(C=O)C4CC[C@]5(C)C(C6=CC(=O)OC6)CC[C@]5(O)C4CC[C@]3(O)C2)OC(C)C1O (some centres undefined),117%
3,COc1ccc(-c2oc3c(CC=C(C)C)c(O[C@@H]4O[C@H](CO)[C@@H](O)[C@H](O)[C@H]4O)cc(O)c3c(=O)c2O[C@@H]2O[C@@H](C)[C@H](O)[C@@H](O)[C@H]2O)cc1,121%
4,Cc1ccc(C(=O)C(C)CN2CCCCC2)cc1 (centres undefined),113%
5,CN(Cc1cc(Br)cc(Br)c1N)C1CCCCC1,112%
6,"NCCCC(N)CC(=O)NCC1NC(=O)C(CO)NC(=O)C(N)CNC(=O)C(C2CCN=C(N)N2)NC(=O)/C(=C\NC(N)=O)NC1=O (stereo not drawn) (H-[Dap]S[Dap](ξβ3hOrn)[ΔAla(E,3-NHCONH2)][X1]; lactam 1-C; configuration not given here)",101%
7,COC(=O)[C@]1(C)CCC[C@]2(C)c3ccc(C(C)C)cc3C(=O)CC12 (some centres undefined),89.3%
8,OC[C@H]1O[C@@H](Oc2ccc(O)cc2)[C@H](O)[C@@H](O)[C@@H]1O,115%
9,CC(=O)c1ccc2c(c1)N(CCCN(C)C)c1ccccc1S2,104%
10,C=C(C)C1CC=C(CO)CC1 (centres undefined),117%
11,CO[C@@]1(NC(=O)CSCC#N)C(=O)N2C(C(=O)O)=C(CSc3nnnn3C)CSC21 (some centres undefined),98.6%
12,COc1cc(C(=O)NCCCCCC(=O)O)cc(OC)c1OC,120%
13,O=C(/C=C/c1ccccc1)O[C@H]1C[C@@H](O)[C@]2(O)C=CO[C@@H](O[C@@H]3O[C@H](CO)[C@@H](O)[C@H](O)[C@H]3O)[C@H]12,108%
14,COC(=O)c1c(C)c2c(c(C)c1O)OC(=O)c1c(C)c(Cl)c(O)c(Cl)c1O2,111%
15,COc1ccc2c(c1)OCC(Cc1ccc(OC)c(OC(C)=O)c1)C2=O (centres undefined),113%
16,CC(C)CCCC(C)C1CCC2C3CC[C@H]4C[C@@H](O)CC[C@]4(C)C3CC[C@]12C (some centres undefined),109%
17,CC[C@H]1OC(=O)[C@H](C)[C@@H](O[C@H]2C[C@@](C)(OC)[C@@H](O)[C@H](C)O2)[C@H](C)[C@@H](O[C@@H]2O[C@H](C)C[C@H](N(C)C)[C@H]2O)[C@](C)(O)C[C@@H](C)CN(C)[C@H](C)[C@@H](O)[C@]1(C)O,104%
18,COc1cc(O)c(C(C)=O)c(OC)c1,104%
19,CO[C@H]1[C@@H](O)[C@@H](C)O[C@H](O[C@H]2CCC3(C)C4CCC5(C)[C@@H](C6=CC(=O)OC6)CC[C@]5(O)[C@@H]4CC[C@]3(O)C2)[C@@H]1O (some centres undefined),113%
20,CCCCCC(=O)Cc1cc(O)cc(O)c1C(=O)Oc1cc(CC(=O)CCCCC)c(C(=O)O)c(OC)c1,106%
21,C=C1C[C@]23C[C@@]1(O)CC[C@H]2[C@@]12C=C[C@H](O)C(C)(C(=O)O1)[C@H]2[C@@H]3C(=O)O,121%
22,O=c1c(O)c(-c2ccccc2)oc2ccc3occc3c12,104%
23,C=CCCCCCCCCCCCC(O)CC(O)CO (centres undefined) (tested in a mixture with another compound),85.4%
24,O=C(O)CCC(=O)Nc1ccc(S(=O)(=O)Nc2nccs2)cc1,116%
25,CN(C)CCOC(=O)C(c1ccccc1)C1(O)CCCC1 (centres undefined),115%
